Here are results for 56 molecules from PubChem BioAssay AID624351 (Southern Research Specialized Biocontainment Screening …, 2012).

For orientation: IC50 means the concentration that gives 50% inhibition.

Among all 2,400 compounds or so, about 1,400 (58%) were called active.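 Rule for the calls: active = inhibition of 30% or more at any tested dose; inconclusive = primary hits over the limit that were never retested; inactive = the rest.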 The set was probably picked from earlier hits. The list shows a part of the results.

The nature of the assay: ADP Hunter readout inhibition without MgcRacGAP – biochemical, coupled enzyme counter-screen, artefact control for MgcRacGAP inhibitor project, dose response (AID 624351).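 Note: signal is the ADP detection kit reading of free GDP without any GAP enzyme.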 Conditions: fluorescence, no MgcRacGAP; series mostly up to 80 µM.
For `Clc1ccccc1CNCc1ccc2c(c1)OCO2`, the IC50 entry is “inactive”.
Then `COc1cc(/C=N/Nc2nn3cnnc3c3ccccc23)ccc1O`, with 58.4 µM (active).
For the molecule `COc1ccc2c(-c3ccccc3)cc(N3CCOCC3)nc2c1`, the IC50 entry was “inactive”.
In the case of `COc1cc(CC(=O)OCC(=O)Nc2ccc(N(C)C)cc2)cc(OC)c1OC` it was 68 µM (active); in that of `CCc1nnc(NC(=O)CSCc2cc(=O)n3ccsc3n2)s1`, “inactive”.
For `Cc1c(N(C)C)nc2ccccc2c1N`, the IC50 result was “inactive”.
With `CNC(=S)Nc1ccc(Nc2ccccc2)cc1`, the IC50 was 71.8 µM (active).
Regarding `COCCCNCCCCOc1c(Cl)cc(C)cc1Br`, the IC50 entry was “inactive”.
As to `CC(C)c1ccc(CNc2ccc(N3CCOCC3)cc2)cc1`, the concentration for half-maximal inhibition (IC50) was 7.52 µM (active).
Then `COc1cc(/C=C/C(=O)OCC(=O)NC(=O)NC(C)(C)C)ccc1O`, with 62.6 µM (active); and `COc1cc(/C=N/NC(=O)c2cn(-c3cccc(C)n3)cn2)ccc1O`, with 37.3 µM (active).
`COc1cc(CNc2ccc3[nH]c(=O)[nH]c3c2)ccc1OCc1ccccc1F`: the IC50 entry was “inactive”.
Consider `COc1cc(/C=N/NC(=S)NCCN2CCOCC2)ccc1O`, for which the IC50 is 21.8 µM (active).
In the case of `CCCC1=NN2C(=N)/C(=C\c3ccc(SCc4ccco4)o3)C(=O)N=C2S1`, the IC50 result was “inactive”.
Turning to `CCOC(=O)c1c(C)[nH]sc1=S`, the IC50 is 44.3 µM (active).
Consider `N#CC1=C(Nc2ccccc2Cl)SC(c2ccccc2O)NC1=O` (stereo unspecified), for which the IC50 result was “inactive”.
For the molecule `COc1cc(/C=N/Nc2ccccn2)cc(OC)c1O`, the IC50 is 28.6 µM (active).
Then `CCCCNc1nc(=S)[nH]c2cc(OC)c(OC)cc12`, with 68.9 µM (active).
In the case of `COc1ccc(Br)cc1CN1CCC(N2CCCC2)CC1` it was “inactive”; in that of `OCCCCNc1cccc2ccccc12`, 34.5 µM (active).
Regarding `O=C1NN(c2ccccc2)C(=O)C1=Cc1ccccc1O`, the IC50 result is “inactive”.
Then `O=C(Cc1coc2cc(O)ccc12)NNC(=O)c1cccs1`, with 33.8 µM (active); and `COc1cc(/C=N/NC(=O)c2cc(-c3c(C)nn(-c4ccccc4)c3C)n[nH]2)ccc1O`, with 38.8 µM (active).
For the molecule `CCn1c2ccccc2c2cc(N)ccc21`, the IC50 result was “inactive”.
As to `COc1cccc2cc(C(=O)Oc3ccc(NC(C)=O)cc3)c(=O)oc12`, the IC50 result was “inactive”.
As for `C=CCn1c(CNc2ccccc2)nnc1SCC(=O)N/N=C/c1ccc(O)cc1O`, the half-inhibitory concentration (IC50) was 79.7 µM (active).
On to `COc1cccc(OC)c1C(=O)N1CCN(Cc2cccnc2)CC1`, for which the IC50 entry is “inactive”.
For `COc1ccccc1Nc1ccc2c(O)cc(S(=O)(=O)O)cc2c1`, the IC50 result was “inactive”.
Then `Cc1ccc(N2C(S)=C(C#N)C(=O)NC2c2cccs2)cc1` (stereo unspecified), with “inactive”.
`COc1ccc(NC2CCCN(C(=O)CCN3CCCC3=O)C2)cc1OC` (stereo unspecified): the IC50 result was “inactive”.
Turning to `Cc1ccc(O)c(N=Cc2cc(Cc3ccccc3)cc([N+](=O)[O-])c2O)c1`, the IC50 entry was “inactive”.
Take `CC1(C)C2CCC(CN=C(N)CSS(=O)(=O)O)C1C2` (stereo unspecified): the IC50 result is “inactive”.
Consider `COc1cc(/C=N/Nc2nc(N3CCCC3)nc(N3CCCC3)n2)ccc1O`, for which the half-inhibitory concentration (IC50) was 79.1 µM (active).
For `Cc1cccc(NC2=C(C#N)C(=O)NC3(CCCC3)S2)c1`, the IC50 result is “inactive”.
`Cc1ccc(NC(=O)CCNCc2ccco2)cc1S(=O)(=O)N(C)C`: the IC50 entry is “inactive”.
As for `O=C(/C=C/c1ccc([N+](=O)[O-])cc1)/C=C/c1ccco1`, the IC50 entry was “inactive”.
For `COc1cc(OC)cc(C(=O)N2CCN(Cc3ccc4c(c3)OCO4)CC2)c1`, the IC50 entry was “inactive”.
Take `CCOCCCNCC(=O)NCC1CCCCC1`: the IC50 entry is “inactive”.
With `Cn1c(N2CCOCC2)c(/C=N/O)c2ccccc21`, the IC50 is 60.1 µM (active).
In the case of `COc1cc(/C=C/C=C2/CC/C(=C/C=C/c3ccc(O)c(OC)c3)C2=O)ccc1O` it was “inactive”; in that of `CCCN(CCC)CCCNC(=S)Nc1ccc2nc(N3CCCC3)cc(C)c2c1`, “inactive”.
`COc1cc(OC)c(Cl)cc1N`: the IC50 was 43.9 µM (active).
Turning to `CCC(=O)Nc1ccc(Nc2ccccc2)cc1`, the half-inhibitory concentration (IC50) is 55.9 µM (active).
Turning to `COc1ccc(-n2c(=O)c3c4c(sc3n3c(=S)[nH]nc23)CCCC4)cc1`, the concentration for half-maximal inhibition (IC50) is 30.3 µM (active).
Turning to `CCCN(CCO)CCCc1ccccc1`, the IC50 entry was “inactive”.
Then `COc1ccc(OC)c2c(C)c(C)[nH]c12`, with 28.7 µM (active).
In the case of `COc1cc(/C(C)=N/N2CCN(c3ccccc3OC)CC2)ccc1O`, the IC50 result was “inactive”.
For `O=C(Cc1ccc(Cl)cc1)N/N=C/c1ccc(O)c(O)c1`, the IC50 is 19.4 µM (active).
As for `CC(=O)Nc1ccc(S(=O)(=O)Nc2nc3ccccc3nc2Nc2ccc(C(=O)O)c(O)c2)cc1`, the IC50 result is “inactive”.
For `CCCCCCCCCCCCCCCC(O)C[N+](C)(C)CCO` (stereo unspecified), the IC50 entry is “inactive”.
As to `CCN(CC)c1ccc(/C=N/Nc2nc(C)cc(C)n2)c(O)c1`, the half-maximal inhibitory concentration (IC50) was 65.2 µM (active).
In the case of `C#CCOCCOCCOCCNc1nc(N2CCN(C(=O)[C@H](CCCCN)n3cc([C@@H](N)C(C)CC)nn3)CC2)nc(N2CCN(C(=O)[C@H](Cc3cc4ccccc4[nH]3)n3cc([C@@H](N)C(C)CC)nn3)CC2)n1` (stereo partly specified), the IC50 entry is “inactive”.
On to `Cc1ccc(N2CC(C(=O)Nc3ccc(N(C)C)cc3)CC2=O)cc1C` (stereo unspecified), for which the IC50 was 62.4 µM (active).
Then `COc1cccc(OC)c1OCCNC(C)(C)C`, with “inactive”.
Take `Fc1ccccc1Nc1n[nH]c(=S)s1`: the half-maximal inhibitory concentration (IC50) was 47.7 µM (active).
Take `NC(=NCCCCCCN=C(N)/N=C(\N)Nc1ccc(Cl)cc1)/N=C(\N)Nc1ccc(Cl)cc1`: the IC50 entry was “inactive”.
